Consider 58 molecules from PubChem BioAssay (Tox21).

Results filed as inconclusive are left out. A number with no mark means an inactive call. Calls of active or inactive are those of the source. Calls come from the whole dose curve; as a rule, active = well fitted cell-killing curve with a large enough effect in the repeat runs; inconclusive = weak or mixed curves, or effect the other way; inactive = flat fitted curve, though single readings scatter.

The nature of assay [1]: cAMP Responsive Elements (CRE) small molecule antagonists, cell-based qHTS assay: qHTS cell viability counter screen (AID 2060913). Note: nearly all actives have a fitted effect of over 40% in size. The method in brief:
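HEK293T CRE-bla, 2,000 cells/well, 18 h preincubation; cpd in DMSO + NKH477 0.25 uM final, 3 h 37 C/5% CO2; LiveBLAzer 2 h RT, then CellTiter-Glo 30 min RT, luminescence.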
(In general: Quantitative high-throughput screening tests each substance at several concentrations.)

Assay [2] in a line: cAMP Responsive Elements (CRE) small molecule agonists, cell-based qHTS assay: qHTS cell viability counter screen (AID 2060914). Note: nearly all actives have a fitted effect of over 50% in size. The method in brief:
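Luminescence read-out (CellTiter-Glo, 30 min RT) of ATP-based viability in CRE-bla HEK 293T cells, run in the same wells as the β-lactamase reporter assay after 3 h compound treatment at 37 °C.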
% is set by controls: 0 for no effect and ±100 for the full control effect.

On to `NCCN1CCNCC1`, for which the Potency entry in assay [1] and in assay [2] was “inactive” throughout.
For the molecule `NCCNCCNCCN`, the Potency entry in assay [1] and in assay [2] was “inactive” in each case.
For `NCCCC(N)(C(=O)O)C(F)F` (stereo unspecified), the Potency result in assay [1] and in assay [2] was “inactive” in each case.
Turning to `CN1CCCCC1CCN1c2ccccc2Sc2ccc(S(C)=O)cc21` (stereo unspecified), the Potency entry in assay [1] and in assay [2] was “inactive” in each case.
On to `Cc1ccc(O)c(-n2nc3ccccc3n2)c1`, for which the Potency entry in assay [1] and in assay [2] was “inactive” throughout.
Consider `NC(=O)NC(N)=O`, for which the Potency entry in assay [1] and in assay [2] was “inactive” each time.
For `O=S(=O)(O)c1cc(S(=O)(=O)O)c2c(N=Nc3ccccc3)c(O)ccc2c1`, the Potency entry in assay [1] and in assay [2] was “inactive” each time.
For the molecule `Cc1ccc(C(=O)c2ccccc2)cc1`, the Potency entry in assay [1] and in assay [2] was “inactive” throughout.
With `N#Cc1nc(Cl)c(Cl)c(Cl)c1Cl`, the Potency result in assay [1] and in assay [2] was “inactive” each time.
As to `CN1C(=O)OC(C)(C)C1=O`, the Potency entry in assay [1] and in assay [2] was “inactive” throughout.
On to `C1COC1`, for which the Potency entry in assay [1] and in assay [2] was “inactive” throughout.
As to `CCCCOCCOCCOC(C)=O`, the Potency entry in assay [1] and in assay [2] was “inactive” in each case.
For the molecule `CCCCCCCC/C=C\CCCCCCCCCCCC(=O)O`, the Potency entry in assay [1] and in assay [2] was “inactive” in each case.
For `N[C@@H](C(=O)N[C@@H]1C(=O)N2C(C(=O)O)=C(Cl)CS[C@H]12)c1ccccc1`, the viability change, negative = cytotoxic in assay [1] is 0.002% [at 8.39 µM]. Moreover, the activity change, negative = cytotoxicity in assay [2] was 8.3% [at 8.39 µM].
As for `Cc1c[nH]c(=O)[nH]c1=O`, the Potency entry in assay [1] and in assay [2] was “inactive” each time.
In the case of `CN(C)c1ccc(N=Nc2ccccc2C(=O)O)cc1`, the Potency result in assay [1] and in assay [2] was “inactive” in each case.
For the molecule `CN(Cc1ccc(C(C)(C)C)cc1)Cc1cccc2ccccc12`, the Potency entry in assay [1] and in assay [2] was “inactive” each time.
For the molecule `Oc1cn2c(n1)Nc1ccc(Cl)c(Cl)c1C2`, the viability change, negative = cytotoxic in assay [1] is 7.34% [at 18.9 µM]. Also, the activity change, negative = cytotoxicity in assay [2] was -5.61% [at 18.9 µM].
On to `CCOC(=O)OC(C)OC(=O)[C@@H]1N2C(=O)[C@@H](NC(=O)[C@H](N)c3ccccc3)[C@H]2SC1(C)C` (stereo partly specified), for which the Potency result in assay [1] and in assay [2] was “inactive” each time.
For `CCC(O)C(C)(C)C` (stereo unspecified), the Potency entry in assay [1] and in assay [2] was “inactive” throughout.
As for `NC(=O)c1cccc([N+](=O)[O-])c1`, the Potency result in assay [1] and in assay [2] was “inactive” each time.
In the case of `CCCCC/C=C\CCC=O`, the Potency entry in assay [1] and in assay [2] was “inactive” throughout.
With `CCCCCCCC/C=C\CCCCCCCCO`, the Potency result in assay [1] and in assay [2] was “inactive” in each case.
For `CCCCCCCCCCCCCCCC(=O)OCC`, the Potency result in assay [1] and in assay [2] was “inactive” each time.
For the molecule `Oc1ccc(/C=C/c2cc(O)cc(O)c2)cc1`, the Potency result in assay [1] and in assay [2] was “inactive” each time.
For `CC1=C(O)C(=O)C(C)O1` (stereo unspecified), the Potency entry in assay [1] and in assay [2] was “inactive” throughout.
With `Cc1nc2ccccc2c(=O)o1`, the Potency entry in assay [1] and in assay [2] was “inactive” in each case.
On to `CC(C)NC(=O)c1ccccc1N`, for which the Potency result in assay [1] and in assay [2] was “inactive” throughout.
In the case of `O=c1[nH][nH]c(=O)c2cc([N+](=O)[O-])ccc12`, the Potency result in assay [1] and in assay [2] was “inactive” each time.
`Cc1ccc(C=O)s1`: the Potency result in assay [1] and in assay [2] was “inactive” each time.
As to `O=C(CCCCC(=O)Nc1c(I)cc(I)c(C(=O)O)c1I)Nc1c(I)cc(I)c(C(=O)O)c1I`, the Potency result in assay [1] and in assay [2] was “inactive” in each case.
For `CCN(CC)CCc1nc(-c2ccccc2)no1`, the Potency result in assay [1] and in assay [2] was “inactive” each time.
On to `COc1ccc(/C=C/S(=O)(=O)NC(=O)c2ccc(C)cc2Cl)cc1`, for which the Potency entry in assay [1] and in assay [2] was “inactive” each time.
As for `CCO[C@@H]1O[C@H](C(COCc2ccccc2)OCc2ccccc2)[C@H](OCc2ccccc2)[C@H]1O` (stereo partly specified), the Potency entry in assay [1] and in assay [2] was “inactive” each time.
As to `O=C1c2ccccc2C(=O)C1c1ccc(Br)cc1`, the Potency entry in assay [1] and in assay [2] was “inactive” in each case.
On to `COc1ccc2c(c1)C(=O)N(CCc1ccc(S(=O)(=O)NC(=O)NC3CCCCC3)cc1)C(=O)C2(C)C`, for which the Potency entry in assay [1] and in assay [2] was “inactive” each time.
On to `CCN(CC)c1ccc2c(c1)Oc1cc(N(CC)CC)ccc1C21OC(=O)c2ccccc21`, for which the Potency entry in assay [1] and in assay [2] was “inactive” in each case.
As to `COC(C)OC`, the Potency result in assay [1] and in assay [2] was “inactive” in each case.
In the case of `Cc1cccc(Nc2ccccc2C(=O)O)c1C`, the Potency result in assay [1] and in assay [2] was “inactive” in each case.
For `Cc1ccc(S(=O)(=O)N=C=O)cc1`, the Potency entry in assay [1] and in assay [2] was “inactive” each time.
Regarding `[Cl][Dy]([Cl])[Cl]`, the Potency entry in assay [1] and in assay [2] was “inactive” throughout.
As to `NC(=O)C1(N2CCCCC2)CCN(CCCC(=O)c2ccc(F)cc2)CC1`, the Potency result in assay [1] and in assay [2] was “inactive” in each case.
With `C=C(C)C(=O)OCC(CC)(COC(=O)C(=C)C)COC(=O)C(=C)C`, the Potency entry in assay [1] and in assay [2] was “inactive” each time.
In the case of `CN(C)C(=O)C(CCN1CCC(O)(c2ccc(Cl)cc2)CC1)(c1ccccc1)c1ccccc1`, the Potency entry in assay [1] and in assay [2] was “inactive” in each case.
Take `CC(N)C(=O)OC(C)(C)Cc1ccc(Cl)cc1` (stereo unspecified): the Potency result in assay [1] and in assay [2] was “inactive” each time.
For the molecule `CN(C)C`, the Potency result in assay [1] and in assay [2] was “inactive” in each case.
With `COC(=O)c1ccccc1Cl`, the Potency result in assay [1] and in assay [2] was “inactive” throughout.
`CCCCC(CC)COP(=O)(O)O` (stereo unspecified): the Potency result in assay [1] and in assay [2] was “inactive” in each case.
`CN1CCC(=C2c3ccccc3CCc3sccc32)CC1`: the Potency result in assay [1] and in assay [2] was “inactive” in each case.
On to `C=CCOc1c(Br)cc(C(C)(C)c2cc(Br)c(OCC=C)c(Br)c2)cc1Br`, for which the Potency entry in assay [1] and in assay [2] was “inactive” throughout.
For `C1=CCCC1`, the Potency entry in assay [1] and in assay [2] was “inactive” in each case.
Regarding `CCc1nn(C2CCCCC2)c2cc(C3(C#N)CCC(C(=O)O)CC3)ccc12` (stereo unspecified), the Potency result in assay [1] and in assay [2] was “inactive” throughout.
`C=C1C2CCC(C2)C1(C)C` (stereo unspecified): the Potency result in assay [1] and in assay [2] was “inactive” in each case.
Regarding `CC/C=C\CCOC(=O)CCCCC`, the Potency result in assay [1] and in assay [2] was “inactive” throughout.
For `Brc1cc(-c2ccc(Br)c(Br)c2Br)cc(Br)c1Br`, the Potency entry in assay [1] and in assay [2] was “inactive” in each case.
Regarding `CC(C)CC(C)(C)C`, the Potency entry in assay [1] and in assay [2] was “inactive” in each case.
For the molecule `Nc1nc(Cl)cc(Cl)n1`, the Potency entry in assay [1] and in assay [2] was “inactive” in each case.
On to `FC(F)(F)C(F)(F)C(F)(F)C(F)(F)C(F)(F)C(F)(F)C(F)(F)C(F)(F)C(F)(F)C(F)(F)F`, for which the viability change, negative = cytotoxic in assay [1] is 10.4% [at 8.39 µM]. The activity change, negative = cytotoxicity in assay [2] was -0.902% [at 8.39 µM].
